Activity calls are given as the source filed them. The calls were made as follows: active = hit-call score of the fitted dose curve at least 0.9, where 1 is the maximum; inactive = score below 0.9.
Assay: APR_HepG2_MitoMass_1hr: Apredica 1-hour HepG2 Assay for Mitochondrial Mass (AID 2282674)
Conditions: high-content imaging, actives raise or lower the signal
Protocol: APR_HepG2_1hr is a cell-based, multiplexed-readout assay that uses HepG2, a human liver cell line, with measurements taken at 1 hour after chemical dosing in a 384-well plate.APR_HepG2_MitoMass_1hr is one of 10 assay component(s) measured or calculated from the APR_HepG2_1hr assay. It is designed to make measurements of cell phenotype, a form of morphology reporter, as detected with fluorescence intensity signals by HCS Fluorescent Imaging technology.Data from the assay component APR_HepG2_MitoMass_1hr was analyzed into 1 assay endpoint. This assay endpoint, APR_HepG2_MitoMass_1hr, was analyzed with bidirectional fitting relative to DMSO as the negative control and baseline of activity. Using a type of morphology reporter, gain or loss-of-signal activity can be used to understand changes in the signaling. Furthermore, this assay endpoint can be referred to as a primary readout, because this assay has produced multiple assay endpoints where this one serves a signaling function. To generalize the intended target to other relatable targets, this assay endpoint is annotated to the cell morphology intended target family, where the subfamily is organelle conformation.
Cells were treated with dimethyl sulfoxide (DMSO) as a solvent control at a final concentration of 0.5% v/v or with compounds in DMSO with a resulting final DMSO concentration of 0.5% v/v. Compound treatment was done at concentrations of 0.39, 0.78, 1.56, 3.12, 6.24, 12.5, 25, 50, 100, and 200 uM in duplicate on each plate. Cells were treated with compounds for 1, 24, or 72 hr. Carbonyl […] m-chloro-phenylhydrazone (CCCP) and taxol were used as positive controls for mitochondrial function and cytoskeletal stability, respectively; DMSO served as the negative control for this experiment. Cells were fixed by the direct addition of 50 uL formaldehyde in Hank's Balanced Salt Solution (HBSS) to a final concentration of 3.7%. After incubation in the fixation medium for 30 min at room temperature (293-298 K), cells were rinsed twice with HBSS and treated with cell permeabilization buffer (16 uL of 0.5% Triton X-100) for 10 min at room temperature (293-298 K) before labeling. For mitochondrial membrane potential and mitochondrial measurements, pre-fixed cells were incubated with 50 uL of MitoTracker Red CMXRos (Invitrogen) at a concentration of 250 nM for 30 min before fixation. In the remaining cases, post-fixed cells were labeled by incubation with a multiplexed mixture of primary antibodies in HBSS for 60 min at room temperature (293-298 K) to detect immunoreactivity of c-Jun (1:500), phospho-histone H3 (1:100), phospho-histone H2A.x (1:200), p53 (1:400), alpha-tubulin (1:200) and Hoechst 33342 (2 ug/mL). Cells were labeled for multiplexed imaging on two separate plates: a) Hoechst 33342, MitoTracker Red, phospho-histone H3, and alpha-tubulin, and b) Hoechst 33342, phospho-histone H2A.x, and c-Jun. A final rinse with HBSS (50 uL) was performed before analysis. The primary and secondary antibodies for the proteins were phospho-histone H3 (rabbit anti-phospho-histone H3 and FITC-donkey anti-rabbit IgG), phospho-histone H2A.x (mouse anti-phospho-histone H2A.x and FITC-donkey anti-mouse IgG), c-Jun (rabbit anti-phospho-c-Jun and Cy3-donkey anti-rabbit IgG), p53 (sheep anti-p53 and Cy5-donkey anti-sheep IgG), alpha-tubulin (mouse anti-alpha-tubulin and Cy5-donkey anti-mouse IgG). These antibodies are available as the CellCiphr HepG2 assay kit (Millipore).Digital images of each well were captured using a Cellomics ArrayScan VTI (Thermo Scientific Cellomics) (0.8 NA objective, 0.63x optical coupler, and XF-93 filter set) at 20x magnification. The images were acquired using the autofocus feature of the ArrayScan instrument, which entails the following steps. First, the camera focuses on channel 1 (Hoechst 33342), where nuclei are identified. Second, a Z offset of 1 um is used for capturing mitochondria (MitoTracker Red). Third, a Z offset of -2 um is used for capturing the cytoskeleton (tubulin). […]

Compound	outcome	AC50
CCOC(=O)C(C)Oc1ccc(Oc2cnc3cc(Cl)ccc3n2)cc1 (stereo not given)	inactive	–
COCCO	inactive	–
Cc1nn(C)c(Oc2ccccc2)c1C=NOCc1ccc(C(=O)OC(C)(C)C)cc1	inactive	–
CCCOC(=O)NCCCN(C)C	inactive	–
CCCN(CCC)C(=O)SCC	inactive	–
COC(=O)c1cccc(C)c1S(=O)(=O)NC(=O)Nc1nc(OCC(F)(F)F)nc(N(C)C)n1	inactive	–
CCCCOCCOCCOCc1cc2c(cc1CCC)OCO2	inactive	–
COC(=O)c1ccccc1S(=O)(=O)NC(=O)Nc1nc(OC(F)F)cc(OC(F)F)n1	inactive	–
CCCN(CCC)c1c([N+](=O)[O-])cc(C(F)(F)F)c(N)c1[N+](=O)[O-]	–	158 µM (active)
CCOC(=O)NCCOc1ccc(Oc2ccccc2)cc1	inactive	–
CCCCC(CC)CN1C(=O)C2C3C=CC(C3)C2C1=O (stereo not given)	inactive	–
O=C(O)C1(C(=O)Nc2ccc(Cl)cc2Cl)CC1	inactive	–
CCCCCCC(C)OC(=O)COc1nc(F)c(Cl)c(N)c1Cl (stereo not given)	–	64 µM (active)
COC(=O)CSc1cc(N=c2sc(=O)n3n2CCCC3)c(F)cc1Cl	inactive	–
CSC(=O)c1cccc2nnsc12	inactive	–
CC(C)(c1ccc(O)cc1)c1ccc(O)cc1	inactive	–
CCN(CC)C(=O)c1cccc(C)c1	inactive	–
CN(C)C(=O)Nc1ccc(Cl)c(Cl)c1	inactive	–
C#CCOC(=O)[C@@H](C)Oc1ccc(Oc2ncc(Cl)cc2F)cc1	inactive	–
CCOC(=O)C(C)Oc1ccc(Oc2nc3ccc(Cl)cc3o2)cc1 (stereo not given)	inactive	–

Compound	outcome	AC50
CCCOC(=O)c1ccc(C(=O)OCCC)nc1	inactive	–
N#CSCSc1nc2ccccc2s1	–	28.1 µM (active)
OB(O)O	inactive	–
COc1nc(C)nc(NC(=O)NS(=O)(=O)c2ccccc2OCCCl)n1	inactive	–
COC(=O)c1ccc(CNS(C)(=O)=O)cc1S(=O)(=O)NC(=O)Nc1nc(OC)cc(OC)n1	inactive	–
CC1(C)C(C=C(Cl)Cl)C1C(=O)OCc1cccc(Oc2ccccc2)c1 (stereo not given)	inactive	–
S=C(S)NCCNC(=S)S.[Mn+2].[S-]C([S-])=NCCN=C([S-])[S-].[Zn+2]	inactive	–
CCOC(=O)COc1cc(-n2ncc(C(F)(F)F)c(C)c2=O)c(F)cc1Cl	inactive	–
CC(C)(C)[C@@H](O)[C@@H](Cc1ccc(Cl)cc1)n1cncn1	inactive	–
CCC(O)=C1C(=O)CC(C(=O)O)CC1=O (stereo not given)	inactive	–
CCCCCOC(=O)COc1cc(N2C(=O)C3=C(CCCC3)C2=O)c(F)cc1Cl	inactive	–
c1ccc(Nc2ccccc2)cc1	inactive	–
CCNc1nc(N)nc(Cl)n1	inactive	–
CCC(C)OC(=O)N1CCCCC1CCO (stereo not given)	inactive	–
COC(=O)c1ccccc1C(=O)O	inactive	–
COc1c(Cl)ccc(Cl)c1C(=O)O	inactive	–
O=C(Nc1ccc([N+](=O)[O-])cc1Cl)c1cc(Cl)ccc1O	inactive	–
Oc1ccc(C(c2ccc(O)cc2)C(Cl)(Cl)Cl)cc1	inactive	–
CCN(Cc1c(F)cccc1Cl)c1c([N+](=O)[O-])cc(C(F)(F)F)cc1[N+](=O)[O-]	inactive	–
S=C([S-])NCCNC(=S)[S-].[Mn+2]	inactive	–
